FBW7 act – human FBW7 E3 ligase activation, primary screen | Q969H0 | AlphaScreen FBW7–phospho-cyclin E peptide binding, activator screen | normalized activity (activation), % at 26.1 µM | 650,000 compounds, 0.13% hits | AID 1259310; in the data active means normalized activity above about 1.9%;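 further: purified mutant Fbw7 with reduced substrate affinity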
Target sequence (Q969H0 whole entry, looked up): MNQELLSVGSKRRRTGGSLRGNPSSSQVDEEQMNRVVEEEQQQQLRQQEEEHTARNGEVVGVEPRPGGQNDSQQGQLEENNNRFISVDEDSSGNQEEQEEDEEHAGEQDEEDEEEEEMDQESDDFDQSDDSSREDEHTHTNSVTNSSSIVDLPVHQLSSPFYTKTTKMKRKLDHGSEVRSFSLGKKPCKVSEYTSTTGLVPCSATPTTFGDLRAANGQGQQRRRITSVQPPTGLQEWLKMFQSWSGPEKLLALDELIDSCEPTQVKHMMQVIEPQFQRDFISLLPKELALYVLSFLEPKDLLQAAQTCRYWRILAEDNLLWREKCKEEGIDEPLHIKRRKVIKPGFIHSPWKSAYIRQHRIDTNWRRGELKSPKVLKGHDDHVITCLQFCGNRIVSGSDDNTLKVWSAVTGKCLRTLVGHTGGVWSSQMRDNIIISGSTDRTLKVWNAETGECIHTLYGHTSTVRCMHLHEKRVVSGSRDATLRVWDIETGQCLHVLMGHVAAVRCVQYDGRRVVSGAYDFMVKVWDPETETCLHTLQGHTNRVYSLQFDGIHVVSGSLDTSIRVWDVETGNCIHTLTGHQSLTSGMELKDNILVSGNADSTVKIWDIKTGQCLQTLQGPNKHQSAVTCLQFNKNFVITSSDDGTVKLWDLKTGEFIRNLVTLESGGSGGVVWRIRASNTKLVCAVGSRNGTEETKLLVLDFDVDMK
GPR151 activ – activators of human GPR151; Q8TDV0; PathHunter beta-arrestin GPR151 cells, luminescence; activation, % at 11.2 µM; 650,000 compounds, 1% hits; in the data active means activation above about 4.9%
MITF inh – inhibitors of human MITF | O75030 | AlphaScreen MITF homodimerization, bead proximity signal | inhibition, % at 2.6 µM | 650,000 compounds, 0.91% hits | AID 1259374; in the data active means inhibition above about 50%
TEAD-YAP block – TEAD-YAP interaction inhibition; HEK-TIYL cells, TEAD-Gal4/YAP UAS-luciferase luminescence; inhibition, % at 9.12 µM; 640,000 compounds, 1.4% hits; in the data active means inhibition above about 32%
Of the large screens only hits and unclear results are named; the others gave an inactive call. In the library only some 3.5% were active in any assay of this set; here they are far more common.

COC(=O)c1ccccc1NC(=O)COc1ccc(CC(N)=O)cc1	none
O=C1c2ccccc2C(=O)c2c1ccc(C(=O)OCC(=O)N1CCOCC1)c2[N+](=O)[O-]	MITF inh 58.3
Cn1c(=O)oc2cc(S(=O)(=O)N3CCCC(C(=O)N4CCCCC4)C3)ccc21 (stereo unspecified)	none
CCCNC(=O)N1CCC2(CC1)OCc1cc(OC)ccc1O2	none
COc1cccc(-c2cc(=O)c3cc(OC)ccc3o2)c1	TEAD-YAP block 70.1
CC(=O)O[C@@H]1CC2C(C)(CC[C@H](O)C2(C)C)C2CC[C@]3(C)C(=CC(=O)O[C@H]3c3ccoc3)C21C (stereo partly specified)	none
CCCCCC1(CCCCC)NC(=S)N(c2ccccc2)N1	none
O=C(O)CCCN(Cc1ccc(Cl)cc1)S(=O)(=O)c1ccc(Br)cc1	none
Cc1ccc(/C=c2\sc3nc4ccccc4n3c2=O)s1	TEAD-YAP block 54
Cc1cccc(C(=O)Nc2nn3c(-c4ccco4)nnc3s2)c1	none
CCCNC(=O)c1cnc(N2CCCC2)nc1	none
CSc1ccc(C2C(C#N)=C(N)Oc3cc(C)[nH]c(=O)c32)cc1 (stereo unspecified)	none
CC(C)CN(CC(C)C)S(=O)(=O)c1ccccc1[N+](=O)[O-]	none
CCCNc1ccnc2c(-c3cccc(CO)c3)cnn12	TEAD-YAP block 102
O=C1C(NC2CCCCC2)=C(N2CCCCC2)C(=O)c2ccccc21	none
OCCNc1nc(Nc2ccccn2)nc2c1ncn2-c1ccsc1	TEAD-YAP block 69
CCOC(=O)c1c(NC(=S)NN2CCN(C)CC2)sc(C)c1-c1ccccc1	none
COC(=O)c1c(NC(=O)CCCOc2ccccc2C)sc2c1CCCC2	none
COc1ccc(NC(=O)/C(C#N)=C\c2ccccc2O)cc1	TEAD-YAP block 40
COC(=O)C(C)N1C(=O)S/C(=C/c2cc(Cl)cc(OC)c2O)C1=O (stereo unspecified)	none
COc1ccc(Nc2nc(-c3c(C)nc4ncccn34)cs2)cc1	TEAD-YAP block 58.1
Cc1cccc(CNC(=O)CN(C)c2nnc(N3CCCC3=O)s2)c1	none
O=C(/C=C/Nc1ccccc1Br)c1ccccn1	TEAD-YAP block 91.6
O=C(CN1CCCC1)N/N=C/c1c(O)ccc2ccccc12	MITF inh 58, TEAD-YAP block 88
CC1=C(C(=O)OCCc2ccccc2)C(c2ccccc2[N+](=O)[O-])C2=C(CCCC2=O)N1 (stereo unspecified)	TEAD-YAP block 47.9
CC(C)c1cc(C(=O)NCCc2ccccc2)nn1-c1nc2ccccc2s1	TEAD-YAP block 44
Nc1ccc(C(=O)Nc2ccc(O)cc2)cc1	none
COc1ccc(CN2CCN(Cc3cc(OC)ccc3O)CC2)cc1	MITF inh 83.0
N#Cc1cc(N)c(Nc2ccccc2)cc1C#N	none
O=C(c1ccncc1)N1CCN(Cc2cccc(Oc3ccccc3)c2)CC1	none
N#Cc1nc(N2CCCCC2)nc(N2CCCCC2)n1	none
O=c1c2c3c(sc2nc2c4ccccc4cnn12)CCCC3	TEAD-YAP block 53.0
CC(C)Oc1cc(O)c2c(=O)c(-c3ccc(O)cc3)coc2c1	TEAD-YAP block 57
COC(=O)c1ccc(CSc2nc3ccncc3[nH]2)cc1	TEAD-YAP block 92
O=C(COc1ccc(F)cc1)NCC(=O)N1CCOC(c2ccccc2)C1 (stereo unspecified)	none
O=C(c1ccco1)N1CCN(c2nccn3c(-c4cccc(F)c4)cnc23)CC1	none
COc1ccc(-c2ccc3c(N)c(C(=O)NCc4ccco4)sc3n2)cc1	TEAD-YAP block 33
CCCCc1ccc(C2=N/C(=C/c3ccc(OC(C)=O)c(OC)c3)C(=O)O2)cc1	none
c1ccc(-c2cnc(SCCN3CCOCC3)n2CC2CCCO2)cc1 (stereo unspecified)	MITF inh 57
CN(C)C(=O)CSc1nnc(-c2ccc3c(c2)OCO3)n1C	none
Cc1nc2ccc(C(=O)N3c4ccccc4CC3C)cc2s1 (stereo unspecified)	TEAD-YAP block 42
O=c1nc(N/N=C/c2c[nH]c3ccccc23)cn[nH]1	TEAD-YAP block 58
Cc1cc(C(=O)COc2ncnc3sccc23)c(C)n1Cc1cccs1	TEAD-YAP block 32.8
O=C(O)c1cccc(OCc2ccccc2)c1	none
CCN1CCN(CC(O)CN2CCn3c4c(c5cc(C6CCCCC6)ccc53)CCCC42)CC1 (stereo unspecified)	MITF inh 50.6
COc1ccccc1NC(=O)N1CCC(Oc2ccc(-c3ccc(N(C)C)nc3)cc2)CC1	TEAD-YAP block 35
CCOc1ccc(C(=O)/C=C/c2cc(OC)c(OC)c(OC)c2)cc1	TEAD-YAP block 40
S=c1c(Cl)c(Cl)cnn1-c1ccccc1	none
Cc1ccc(/C=C2\SC(=S)N(CCCC(=O)N3CCOCC3)C2=O)cc1	none
COc1ccc(C2C(C#N)=C(N)Oc3n[nH]c(C)c32)c(OC)c1OC (stereo unspecified)	none
N/C(=N\N=C/c1ccc([N+](=O)[O-])cc1)N/N=C\c1ccc([N+](=O)[O-])cc1	FBW7 act 4.3
Nc1ncc(-c2cncnc2)nc1N1CCOCC1	none
CSc1nnc(C(C)(C)C)c(=O)n1/N=C/c1ccccc1[N+](=O)[O-]	none
CCc1ccccc1Nc1coc2ccc3c(C)cc(=O)oc3c12	none
COc1ccccc1-c1nnc(SCC(=O)C(C)(C)C)n1C	none
N#Cc1cnc(N)c(C#N)c1Nc1ccccc1	TEAD-YAP block 38
COc1ccc(N=C(NN)c2ccc3ccccc3n2)cc1	TEAD-YAP block 91.0
Cc1[nH]n(-c2ccccc2)c(=O)c1/C=N/NC(=O)C1COc2ccccc2O1 (stereo unspecified)	TEAD-YAP block 36
O=C(N/N=C/c1ccc(/C=N/NC(=O)c2ccc(O)c(O)c2)cc1)c1ccc(O)c(O)c1	MITF inh 107
O=S(=O)(NCC1CCCO1)c1ccc(Cc2ccc(S(=O)(=O)NCC3CCCO3)cc2)cc1 (stereo unspecified)	TEAD-YAP block 42.7
Cc1ccc(Nc2nc(N)c3ccccc3n2)cc1	TEAD-YAP block 90
CCOc1ccc(CC(=O)NCc2ccccc2)cc1	TEAD-YAP block 37
Cc1c(C(=O)N2CCN(c3ccccc3F)CC2)sc2ncnc(N3CCN(c4ccccc4)CC3)c12	none
COc1ccc(OC)c(Nc2cc(C)nc3ccc(OC)cc23)c1	TEAD-YAP block 67.6
Cc1ccsc1/C=C1\S/C(=N/c2nccs2)NC1=O	TEAD-YAP block 38
CC(=O)Nc1nc2nc(-c3ccccc3)cc(=O)n2[nH]1	none
COc1cccc(C2=NS(=O)(=O)N(C)C(C(=O)N3CCC(C)CC3)=C2)c1	none
